# Source: PubChem
# Most compounds without a hit are left out; they make up all but 2.4% or so of the library.
# D2 ag-1 = Beta-Arrestin HTS for Positive Allosteric Modulators of the Human D2 Dopamine Receptor: Agonists | D(2) dopamine receptor (Homo sapiens), P14416 | DiscoveRx PathHunter D2 beta-arrestin, luminescence, 90 min; 100% = 57 uM dopamine signal | activation, % (test concentration not listed) | actives 0.084% (n = 360,000); in the data active = activation above about 40%; inconclusive = between about 15% and that limit
#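 Agonist mode: compounds alone added to overnight-plated D2 PathHunter cells for 90 min at 37 C, with 57 uM final dopamine (EC100) defining full response. Beta-arrestin recruitment detected by chemiluminescent reagent, read after 1 h at ambient temperature.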
# D2 ag-2 = HTS Assay for Allosteric Agonists of the Human D2 Dopamine Receptor: Primary Screen for Agonists; D(2) dopamine receptor (Homo sapiens), P14416; HEK293 T-REx D2 cells, calcium flux agonist mode; activation, % at 2 µM; actives 0.53% (n = 340,000); AID 485358, 2010;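 active = activation over 3 SD above normal in the single-dose calcium agonist read, cut at about 30% in these data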; also: 0% is about no effect
#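 Agonism is scored from calcium flux in a force-coupled, inducible HEK293 cell line expressing D2, read kinetically for 180 s after compound addition against dopamine controls.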
# D2 PAM-1 = HTS Assay for Positive Allosteric Modulators of the Human D2 Dopamine Receptor: Primary Screen for Potentiators; D(2) dopamine receptor (Homo sapiens), P14416; HEK293 T-REx D2, calcium flux, EC20 dopamine potentiation; potentiation, % at 10 µM; actives 0.34% (n = 340,000); AID 485347, 2010;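 active = potentiation over 3 SD above the plate norm, cut at about 30% in these data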; also: 0% is about no effect
#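 Potentiation of an EC20 dopamine calcium response measured kinetically over 180 s, after a preceding 180 s compound-only read flagging agonists. Cells: inducible Hek293 Trex D2 line, 4000/well, cultured overnight at 30 C before dye loading.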
# D2 antag = HTS Assay for Allosteric Antagonists of the Human D2 Dopamine Receptor: Primary Screen for Antagonists; actives 2% (n = 340,000); inhibition, % at 10 µM; HEK293 TREx D2 cells, calcium flux, dopamine EC80; in the data active = inhibition above about 30%; inactive = below that, where a call was filed; also: 0% is about no effect
#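 Calcium flux kinetic readout in an inducible HEK293 TREx D2 line plated overnight at 30 C. After 180 s compound exposure, an EC80 dopamine challenge follows with another 180 s kinetic read to detect antagonism.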
# D2 PAM-2 = Beta-Arrestin HTS for Positive Allosteric Modulators of the Human D2 Dopamine Receptor: Potentiators; actives 0.23% (n = 360,000); D(2) dopamine receptor (Homo sapiens), P14416; AID 624464, 2012; DiscoveRx D2 beta-arrestin cells, luminescence, 90 min; 100% = 57 uM dopamine signal; potentiation, % (test concentration not listed); in the data active = potentiation above about 50%; inconclusive = mostly about 30% to 49%
#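 PathHunter D2 cells, attached overnight at 37 deg C, received compound in DMSO plus dopamine at EC20 (50 nM final) for 90 min at 37 deg C. Beta-arrestin recruitment was read as luminescence after 1 h with detection reagent at ambient temperature.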
# D3 arrestin ag = qHTS of D3 Dopamine Receptor Agonist: D3 Dopamine Receptor B-arrestin Agonist Confirmatory Assay | DiscoveRx D3 beta-arrestin cells, luminescence, 90 min | shares compounds with D2 ag-2 | actives 4% (n = 2,300) | Potency, µM (highest dose often 76.9 µM), for inactives: at the highest dose activation, actives largely listed as activators;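 also: potency is read from the fitted curve at half-maximal effect; 100% = dopamine control response; nearly all actives have a fitted effect of over 70% in size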
# Target sequence (P35462 whole entry, looked up): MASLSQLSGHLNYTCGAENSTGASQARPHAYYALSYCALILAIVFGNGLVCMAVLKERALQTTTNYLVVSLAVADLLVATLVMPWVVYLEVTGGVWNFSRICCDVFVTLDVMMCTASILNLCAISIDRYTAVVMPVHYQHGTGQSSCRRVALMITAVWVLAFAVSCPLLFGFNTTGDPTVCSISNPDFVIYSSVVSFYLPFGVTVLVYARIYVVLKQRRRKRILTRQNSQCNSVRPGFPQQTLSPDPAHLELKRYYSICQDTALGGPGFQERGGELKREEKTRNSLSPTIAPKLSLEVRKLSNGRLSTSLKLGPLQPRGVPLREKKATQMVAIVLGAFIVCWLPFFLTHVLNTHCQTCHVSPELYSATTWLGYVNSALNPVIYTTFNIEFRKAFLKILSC
# D2 ag-3 = qHTS of D3 Dopamine Receptor Agonist: D2 Dopamine Receptor B-arrestin Agonist Counterscreen; Potency, µM (top dose mostly 76.9 µM), without a hit: at the highest dose activation, hits mostly activators; AID 720507, 2013; actives 5.9% (n = 2,300); shares compounds with D2 ag-2; DiscoveRx PathHunter D2 beta-arrestin, luminescence, 90 min; response scale: percent relative to full dopamine signal; also: potency is read from the fitted curve at half-maximal effect; % of control where 0% means no effect; nearly all actives have a fitted effect of over 70% in size
# The depositor's hits bear a star; ? = inconclusive; nt = no result given. Unless noted, calls follow the shape of the dose curve; as a rule, active = well fitted activation curve with a large enough effect; inconclusive = small, poorly fitted or top-dose-only effect; inactive = flat fitted curve, though single readings scatter.
SMILES,D2 ag-1,D2 ag-2,D2 PAM-1,D2 antag,D2 PAM-2,others
COC(=O)C1=CCCN(C)C1,1,31*,-12,-7,2,
Cc1ccccc1NC1=NCCCS1,-1,1,6,-22,-11,
Cc1[nH]c2ccccc2c1CCCNC1CCCCC1,-8,1,-26,39*,-30,
COc1ccc2ccc(O)c(CN3CC=C(c4ccccc4)CC3)c2c1,-2,17,-17,19,-4,
CSCCC(c1nnnn1Cc1ccccc1)N1CCC(n2c(=O)[nH]c3ccccc32)CC1 (stereo not drawn),-1,nt,nt,nt,?,
Cc1nnc(NC(=O)c2cccn(Cc3cccc([N+](=O)[O-])c3)c2=O)s1,nt,-1,13,nt,nt,
COc1ccc(/C=C/c2nc3ccccc3c(=O)n2-c2ccc(C)cc2)cc1O,nt,0,nt,nt,nt,
CCN1C(=O)CC(c2cccnc2)=Nc2ccccc21,1,1,3,31*,-10,
CCN1CCN(c2ccc(NC(C)=O)cc2Cl)CC1,-4,0,9,42*,-5,
COc1ccc(Br)cc1CN1CCN(CCO)CC1,0,0,-23,55*,-25,
C=C[C@@H]1C2=CCOC(=O)C2=CO[C@H]1O[C@@H]1O[C@H](CO)[C@@H](O)[C@H](O)[C@H]1O,0,0,13,7,4,D3 arrestin ag=-7%;D2 ag-3=-1%
COc1ccc2c(CN3CC=C(c4ccccc4)CC3)cc(=O)oc2c1,-2,0,-5,2,-21,
CCCN1CCC[C@@H]2Cc3nc(N)ncc3C[C@H]21,126*,nt,nt,nt,117*,
CC1=CC(=O)C2=C(C)CC(O)C3C(C)C(=O)OC3C12 (stereo not drawn),2,0,3,35*,3,
Cc1ccc(C)c(CN2C(=O)c3ccccc3Sc3ccc(C(=O)N4CCC5(CC4)OCCO5)cc32)c1,nt,1,6,nt,nt,
Nc1c(Br)cc2c3c(cccc13)-c1ccccc1-2,7,nt,nt,nt,60*,
COc1cc(C)c(CN2CC=C(c3ccc(F)cc3)CC2)cc1C,0,-1,-27,84*,-17,
Cn1c(=O)n(C)c2cc(CNCCc3ccccc3F)ccc21,nt,2,-8,nt,nt,
Cc1cc(C)cc(-n2c(/C=C/c3cccc(F)c3)nc3ccccc3c2=O)c1,nt,0,7,nt,nt,
C/C(=N\Nc1ccccc1)c1c(O)n(Cc2ccccc2)c(=O)[nH]c1=O,11,-1,8,-10,57*,
Fc1ccccc1N1CCN(Cc2c(F)cccc2F)CC1,4,36*,-17,21,-10,D3 arrestin ag=-2%;D2 ag-3=18%
COc1ccccc1N1CCN(Cc2ccccc2)CC1,2,31*,-19,97*,-67,D3 arrestin ag=-10%;D2 ag-3=-2%
CCc1nn(CC(=O)N2CCC3(CC2)OCCO3)c(=O)c2cc3ccccc3n12,3,32*,-12,-5,-2,
CCOc1ccc2nc(NC(=O)c3cccn(Cc4ccccc4)c3=O)sc2c1,nt,1,3,nt,nt,
CSc1ncc(CN2CCCC(C(=O)c3ccccc3SC)C2)cn1 (stereo not drawn),-5,-1,-15,5,-34,
SMILES,D2 ag-1,D2 ag-2,D2 PAM-1,D2 antag,D2 PAM-2,others
Cn1c(=O)n(C)c2cc(CNCCc3ccc(F)cc3)ccc21,nt,2,-10,nt,nt,
CCCCc1nc2ccccc2c(=O)n1-c1cccc(OC)c1,nt,-2,10,nt,nt,
Cc1cccc(-n2c(/C=C/c3c[nH]c4ccccc34)nc3ccccc3c2=O)c1,nt,nt,4,nt,nt,
CC(=O)c1cccc(OCC(O)CN2CC=C(c3ccccc3)CC2)c1 (stereo not drawn),42*,79*,-29,80*,51*,D3 arrestin ag=?;D2 ag-3=?
COc1ccccc1OCC#CCN1CCCC(C)C1 (stereo not drawn),-5,0,-38,57*,4,
c1ccc(CNCCc2c[nH]c3ccccc23)cc1,5,9,-31,61*,-4,
CN1C[C@H](CO)C[C@@H]2c3cccc4[nH]cc(c34)C[C@H]21,?,84*,-33,96*,53*,D3 arrestin ag=?;D2 ag-3=?
COc1ccc(CCNCc2c(OC)ccc3ccccc23)cc1,-19,-1,8,2,-49,
CCCC1=Nc2cc(C(=O)NC3CCC(C)CC3)ccc2Sc2ccccc21 (stereo not drawn),nt,nt,-5,nt,nt,
CC1(C)CSC(=NCc2ccccc2)N1,-2,73*,-17,56*,-8,
Cc1ccc2c(c1)C1CN(C)CCC1N2C(=O)/C(C#N)=C/c1ccc2c(c1)OCO2 (stereo not drawn),-2,0,-9,48*,-6,
O=C(c1ccc2c(c1)N(Cc1ccc(F)cc1Cl)C(=O)c1ccccc1S2)N1CCC2(CC1)OCCO2,nt,0,-5,nt,nt,
Cn1cc(C(=O)OCC(=O)NC2CCCCC2)c2ccccc21,-6,0,3,39*,-1,
Cc1cccc(CN2CC=C(c3noc(CCC(=O)Nc4ccc(C)c(F)c4)n3)CC2)c1,nt,1,-7,nt,nt,
Cc1ccc(OCC(=O)Nc2ccc(Cl)cc2C(=O)c2ccccc2)c(Br)c1,nt,0,-2,nt,nt,
OC(CN1CCC(c2c[nH]c3ccccc23)CC1)C(F)(F)F (stereo not drawn),-5,0,-15,77*,-10,
NCCc1c[nH]c2ccc(F)cc12,nt,5,-28,95*,nt,
CCCc1ccc(OCC(=O)Nc2ccc(Cl)cc2C(=O)c2ccccc2)cc1,nt,-1,0,nt,nt,
O=C(Nc1ccc(OC(F)(F)F)cc1)c1cccn(Cc2ccccc2Cl)c1=O,nt,4,-1,nt,nt,
CN1CCN(Cc2ccc(Br)s2)CC1,3,-1,-22,13,-24,
